Shown are actives, neighbours in structure and some others; about 3% of the full set was active somewhere.
TrxR1 substrate – rat thioredoxin reductase 1 substrate activity; AID 588456; actives 0.01% (n = 390,000); Potency, µM (titrated, usually from 114 µM), for the others: at the highest dose activity change, negative = substrate turnover; O89049; purified TrxR1 substrate turnover, NADPH consumption readout; further: on the % scale 0 is the no-effect control and ±100 the full control effect; nearly all actives have a fitted effect of over 50% in size
Target sequence (O89049 whole entry, looked up): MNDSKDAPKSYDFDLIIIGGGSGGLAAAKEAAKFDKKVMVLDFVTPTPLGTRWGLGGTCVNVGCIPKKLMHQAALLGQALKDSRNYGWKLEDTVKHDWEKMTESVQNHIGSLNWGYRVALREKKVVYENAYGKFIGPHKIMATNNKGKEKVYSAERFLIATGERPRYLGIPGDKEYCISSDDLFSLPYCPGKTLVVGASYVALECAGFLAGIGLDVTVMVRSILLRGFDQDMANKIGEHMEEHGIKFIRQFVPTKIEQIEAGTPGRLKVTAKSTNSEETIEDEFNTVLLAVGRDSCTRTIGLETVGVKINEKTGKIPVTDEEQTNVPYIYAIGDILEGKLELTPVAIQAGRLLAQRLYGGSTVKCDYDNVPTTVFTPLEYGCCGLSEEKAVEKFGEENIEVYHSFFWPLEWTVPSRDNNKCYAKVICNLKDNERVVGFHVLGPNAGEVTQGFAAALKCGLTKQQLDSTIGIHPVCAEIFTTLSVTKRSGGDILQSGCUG
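Rat TrxR1, dispensed at 90 nM, was prereduced with 400 uM NADPH (final) for 5 min at ~22 deg C, then incubated with compound 15 min before 400 uM selenite. A first-read NADPH fluorescence drop versus no-compound background flagged substrates.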
A549 viability – A549 cytotoxicity, counter-screen for Nrf2 inhibitors; AID 504648; Potency, µM (series often up to 46 µM), for inactives: at the highest dose activity change, negative = cytotoxicity, most hits filed as inhibitors; actives 0.16% (n = 390,000); A549 ARE-Fluc cells, CellTiter-Fluor viability, 18-24 h; further: on the % scale 0 is the no-effect control and ±100 the full control effect
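A549 ARE-Fluc cells in 5% FBS OPTI-MEM, 5000 cells/well, rested 2 h then exposed to compounds in concentration-response for 18-24 h at 37 °C. Viability by CellTiter-Fluor fluorescence (Ex 405/Em 525) after 30 min; luciferase luminescence (BugLite, 15 min, RT) read afterwards.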
TrxR1 inh – rat TrxR1 inhibition | O89049 | recombinant rTrxR1, NADPH fluorescence consumption, selenite substrate | Potency, µM (series often up to 114 µM), for the others: at the highest dose activity change, negative = inhibition, actives largely listed as inhibitors | actives 1% (n = 390,000) | AID 588453; further: on the % scale 0 is the no-effect control and ±100 the full control effect; nearly all actives have a fitted effect of over 65% in size
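Rat TrxR1 (90 nM in the dispensed reagent) was pre-reduced with 400 uM NADPH for 5 min at room temperature, then incubated with compound for 15 min. After 400 uM selenite was added, NADPH fluorescence (Ex 340/Em 450 nm) was followed for 8 min.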
GALK inhibitor – galactokinase (human) inhibition | actives 0.007% (n = 270,000) | AID 1868 | Potency, µM (top dose mostly 57.5 µM), for inactives: at the top dose activity change, negative = inhibition, most hits filed as inhibitors | Purified GALK, Kinase-Glo residual ATP luminescence | P51570; further: on the % scale 0 is the no-effect control and ±100 the full control effect
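Galactose (100 uM) and ATP (35 uM) were turned over by 5 nM GALK for 1 h at RT. Kinase-Glo Plus then converted the remaining ATP into a luminescent signal.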
Nrf2 block – inhibitors of Nrf2 signaling. A549 ARE-Fluc reporter, luciferase luminescence, 18-24 h. Potency, µM (top dose mostly 46 µM), without a hit: at the top dose activity change, negative = inhibition, hits mostly inhibitors. actives 2.1% (n = 360,000); further: on the % scale 0 is the no-effect control and ±100 the full control effect; nearly all actives have a fitted effect of over 60% in size
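Nrf2 activity is the BugLite luminescence, read 15 min after reagent at room temperature, following CellTiter-Fluor cytotoxicity readout (30 min, 37C). Compound titrations were applied for 18-24 h to 5000 A549 ARE_Fluc cells/well in 5% FBS OPTI-MEM.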
Nrf2 ARE act – activators of Nrf2 (ARE) signaling. AREc32 ARE-luciferase reporter (MCF7-derived line), luminescence, 24 h. actives 0.31% (n = 410,000). AID 624171. Potency, µM (highest dose often 46.1 µM), without a hit: at the highest dose activation, usual class: activators; further: % of control where 0% means no effect; nearly all actives have a fitted effect of over 65% in size
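Nrf2 activation is followed as ARE-luciferase induction in the AREc32 line after one day of compound treatment; luminescence is read with Steady-Glo.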
The depositor's hits bear a star; ? = inconclusive; . = not tested or not shown; [ ] = dose if it differs, or a comment. The call rests on the fitted dose curve; in most records, active means well fitted curve in the direction sought with a large enough effect; inconclusive means small, poorly fitted or top-dose-only effect, or another doubt; inactive means no such curve, though single readings can be large; an effect the other way counts as inactive or inconclusive. Potency means the concentration at half of the fitted maximal effect.

SMILES	TrxR1 substrate	A549 viability	TrxR1 inh	GALK inhibitor	Nrf2 block	Nrf2 ARE act
COc1ccc(Cn2nnnc2CN(Cc2cc3cccc(C)c3[nH]c2=O)C2CCCC2)cc1	-5%	-15%	3%	-1%	?	4%
Nc1c(N=Nc2ccc([N+](=O)[O-])cc2)c(S(=O)(=O)O)cc2cc(S(=O)(=O)O)c(/C=C/c3ccccc3)c(O)c12	-15%	.	19%	.	.	.
COCCn1nnnc1C(c1cc2cc(C)ccc2[nH]c1=O)N1CCc2ccccc21 (configuration not stated)	12%[57.1 µM]	-12%	-32%[57.1 µM]	0%	4%	0%
O=C(OCCF)N1CCN(/[N+]([O-])=N/Oc2ccc([N+](=O)[O-])cc2[N+](=O)[O-])CC1	5%	.	7.1µM*	.	.	.
COc1ccc(-c2ccc3oc(-c4ccc(OC)cc4)c(-c4ccc(OC)cc4)c3c2)cc1	83%[57.1 µM]	-1%	32%[57.1 µM]	.	-1%	-1%
CCCOc1ccc(C(=O)CCN2CCN(C(=O)OCC)CC2)cc1	4%[57.1 µM]	4%	8.9µM*	0%	-7%	?
Cc1ccc(-c2csc(NC(=O)c3cccc(C)c3)c2C(=O)O)cc1	1%[57.1 µM]	-18%	-7%[57.1 µM]	.	7.3µM*	-1%
CC(C)CC(COCc1ccc(Cl)cc1)N1CCN(C(=O)c2ccc(Cl)cc2Cl)CCC1=O (configuration not stated)	-2%	?	16%	.	21µM*	-1%
O=C(CN1CCCN(S(=O)(=O)c2ccc(Br)cc2)CC1)Nc1cccc(C(F)(F)F)c1	-7%	-4%	50µM*	.	?	7%
CCOc1ccc(NC(=O)CN(C)C(=O)CN2C(=O)c3ccc([N+](=O)[O-])cc3C2=O)cc1OCC	0%	-12%	6%	.	6%	0%
COc1ccc(-n2c(=S)[nH]c3cc(C(=O)NC4CCCCC4)ccc3c2=O)c(OC)c1	-6%	-15%	0%[57.1 µM]	0%	15µM*	0%
COc1ccc(N(Cc2cc(=O)[nH]c3ccccc23)C(=O)CCl)cc1	7%	-8%	6.3µM*	-6%	?	6%
N#CN1CCC(N[S+](=O)([O-])c2cccc(F)c2)CC1	.	1%	.	.	12%	.
O=C(NC(=S)Nc1ccc2c(c1)OCCO2)c1ccccc1F	-5%[57.1 µM]	1%	?	-2%	4%	0%
Cc1cccc(N2CCN(C(=O)Cn3c(-c4cccs4)cc4ccccc43)CC2)c1C	22%	5%	34%	.	-27%	0%
CC(C)(C)OC(=O)N[C@@H](Cc1ccccc1)c1nnc(S(=O)(=O)Cc2ccccc2)o1	.	.	.	0%	.	.
O=C(NC1CCCCC1)c1cnn2c(C(F)(F)F)cc(-c3ccco3)nc12	15%	-6%	3.5µM*	1%	.	4%
CCOc1ccc(NC(=NCc2ccc3c(c2)OCO3)SC2CC(=O)N(c3ccc(OCC)cc3)C2=O)cc1 (configuration not stated)	-3%	-27%	3%	0%	15µM*	0%
Cc1ccc(S(=O)(=O)N2CCN(C(=O)c3cc(-c4ccc(Br)cc4)n[nH]3)CC2)c(C)c1	8%	3%	17%	.	?	1%
CCOc1cc(/C=C2\C(=O)N(Cc3ccco3)C(C)=C2C(=O)OC)ccc1O	-9%	-22%	22µM*	-1%	-40%	?
OC(c1ccccc1)(c1ccccc1)C1CCN(C(=S)NCCc2ccccc2)CC1	6%[57.1 µM]	?	23%[57.1 µM]	-1%	23µM*	0%
Clc1ccc(/C=N/Nc2nnc(Cl)c3ccccc23)cc1	0%	-8%	5%	-3%	-14%	1.3µM*
COc1cc2c(NC3CCN(C)CC3)nc(N3CCCCC3)nc2cc1OCCOCCN(C)C	91%	.	?	.	.	.
COC(=O)C1=C(C)NC(=O)/C1=C\c1cc(C)n(-c2ccccc2)c1C	-1%[57.1 µM]	-16%	-12%[57.1 µM]	-1%	5%	4%
CCOC(=O)c1c(N2C(=O)C3C4C=CC(O4)C3C2=O)sc2c1CCCC2 (configuration not stated)	-2%	-5%	13µM*	2%	-3%	8%
SMILES	TrxR1 substrate	A549 viability	TrxR1 inh	GALK inhibitor	Nrf2 block	Nrf2 ARE act
O=C(Nc1cccc(S(=O)(=O)Nc2ccc(Cl)cc2)c1)c1cc2c(s1)CCCC2	7%	?	11%	-2%	23µM*	8%
CCCCCN1C(C(=O)c2ccccc2)=C(NC(=O)c2ccc(OC)c(OC)c2)c2ccccc2S1(=O)=O	-9%	?	14%	.	?	0%
CCOCCCNC(=O)c1cc(Sc2ccc(C)cc2)nc2ccccc12	-6%[57.1 µM]	3%	-14%[57.1 µM]	1%	23µM*	-2%
CCCN1C(=O)CC(c2ccco2)Sc2ccccc21 (configuration not stated)	9%	8%	?	3%	.	3%
COc1ccc(C(=O)CN2CCN(c3ccc(F)cc3)CC2)cc1OC	2%	-2%	20µM*	1%	-22%	0%
O=C1CCCC2=C1C1(CCSC1)N=C(Nc1nc3ccccc3o1)N2 (configuration not stated)	.	-2%	.	.	-5%	.
Cc1cc(NCCCCO)n2c(nc3ccccc32)c1C#N	280%[57.1 µM]	?	76%[57.1 µM]	2%	?	-1%
O=C(Cn1ncc2c3ccccc3n(Cc3ccccc3F)c2c1=O)NCc1ccccc1Cl	13%	3%	7%	.	3%	0%
O=C(c1ccccc1O)N1CCOCC1	8%	-5%	10%	0%	10%	-1%
O=C(Nc1cccc2cccnc12)C(Cl)(Cl)Cl	0%	0%	28µM*	.	17%	.
COc1ccc(CCNC(=O)c2ccc(Cl)c(S(=O)(=O)N(C)c3ccccc3)c2)cc1	12%[57.1 µM]	-24%	24%[57.1 µM]	2%	18µM*	0%
CNC(=O)/C(C#N)=C/c1c(N(Cc2ccccc2)Cc2ccccc2)nc2c(C)cccn2c1=O	-11%	?	18%[57.1 µM]	0%	26µM*	4%
CS(=O)(=O)N1CCN(c2ccccc2NC(=O)c2ccc([N+](=O)[O-])o2)CC1	-5%[57.1 µM]	0%	-2%[57.1 µM]	-1%	-14%	8.9µM*
